Test results from PubChem BioAssay (NCATS).
Inconclusive results are not listed. Calls of active or inactive are those of the source. Unless noted, the call rests on the fitted dose curve; in most records, active means well fitted curve in the direction sought with a large enough effect; inconclusive means small, poorly fitted or top-dose-only effect, or another doubt; inactive means no such curve, though single readings can be large; an effect the other way counts as inactive or inconclusive.

Key:
[1] = AP1 Signaling Pathway (AID 357; active means well fitted curve in either direction with a large enough effect, not every such curve was filed as active;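 further: ME-180 reporter cells stimulated with EGF at its EC50 level; on the % scale 0 is the no-effect control and ±100 the full control effect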); conditions: ME-180 AP-1-bla reporter, EGF-induced, beta-lactamase ratio, 5 h; at 7.69 µM (top of the series) unless noted
Procedure, shortened: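 Beta-lactamase reporter under AP-1 response element, ME-180 background. Stimulus: EC50 EGF. Compound exposure 5 h, 37 °C. Detection: CCF4, 2.5 h RT, 460/530 nm. Values: AC50 from titration.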

[2] = biological target: Cytochrome P450 1A2 (Homo sapiens) (UniProt P05177); assay: p450-cyp1a2 (AID 410; calls by dose curve;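 further: -100% = full effect of reference inhibitor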)
Procedure, shortened: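 Luminescent readout of luciferin formed from Luciferin-ME by human CYP1A2; data normalized against complete inhibition by 57 uM furafylline. Enzyme 20nM, substrate 100uM at Km, 100mM KPO4 buffer, 60 min reaction at room temperature.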

[3] = NFAT Signaling Pathway (AID 444; active means well fitted curve in either direction with a large enough effect, not every such curve was filed as active;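 further: carbachol stimulus at about its EC50 of 1 µM final; on the % scale 0 is the no-effect control and ±100 the full control effect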); conditions: Jurkat NFAT-bla M1, carbachol, beta-lactamase ratio, 5 h; at 7.69 µM (top of the series) unless noted
Procedure, shortened: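 Jurkat cells carrying an NFAT-driven β-lactamase reporter and co-transfected muscarinic M1 receptor were treated with compound plus carbachol (1 uM final, an EC50 level) for 5 h at 37 °C. CCF4 loading followed for 1 h at RT; 460/530 nm ratio gave %activity.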

[4] = Stat Signaling Pathway (AID 446; active means well fitted curve in either direction with a large enough effect, not every such curve was filed as active;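 further: ME-180 cervical cancer cells given 40 pM IL-6 alongside compound; SIE-controlled beta-lactamase reporter measured as 460/530 nm FRET emission ratio; on the % scale 0 is the no-effect control and ±100 the full control effect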); conditions: ME-180 SIE beta-lactamase reporter, IL-6 stimulated, 5 h; at 7.69 µM (top of the series) unless noted
Procedure, shortened: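 Reporter line: ME-180 cervical carcinoma, SIE-beta-lactamase. Treatment: compound with 40 pM IL-6, 5 hrs, 37 C, in low-serum OPTI-MEM with 10 mM HEPES pH 7.3. Detection: 460/530 nm fluorescence.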

[5] = biological target: Glucocorticoid receptor (Homo sapiens) (UniProt P04150); assay: GR-GFP Redistribution (AID 450;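 active means compounds whose dose series gives a full or clear partial fitted curve of increased nuclear translocation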; further: potency means the concentration at half of the fitted maximal effect); conditions: U2OS GR-GFP nuclear translocation, laser cytometry, 2 h
[6] = biological target: Glucocorticoid receptor (Homo sapiens) (UniProt P04150); assay: GR-EFC Redistribution (AID 451; calls by dose curve; further: potency means the concentration at half of the fitted maximal effect); conditions: CHO-K1 GR-EFC translocation, beta-gal luminescence, 2 h
Procedure, shortened: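 CHO-K1 cells stably expressing nuclear-localized β-gal enzyme acceptor and GR fused C-terminally to the enzyme donor fragment; ligand-driven nuclear translocation restores β-gal by complementation. Compounds titrated up to 46 uM final, 2 h at 37 °C; luminescence read.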

[7] = biological target: Mitogen-activated protein kinase 10 (Mus musculus) (UniProt Q61831); assay: JNK3 AlphaScreen Assay (AID 530; active means well fitted curve in either direction with a large enough effect, not every such curve was filed as active;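 further: kinase came from lysate of stimulated human HepG2 cells; signal reports phosphorylation of biotinylated GST-cJun 1-79 at Ser73 with 10 µM ATP; on the % scale 0 is the no-effect control and ±100 the full control effect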)
Procedure, shortened: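 Inhibitors reduce antibody binding to phosphorylated biotin-cJun, lowering AlphaScreen luminescence. Lysates from HepG2 cells pre-activated by IL-1beta plus TNF-alpha supplied JNK3; compounds were titrated.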

[8] = biological target: 3',5'-cyclic-AMP phosphodiesterase 4B (Homo sapiens) (UniProt Q07343); assay: qHTS Assay for Inhibitors of PDE-IV (AID 607; active means well fitted activation curve with a large enough effect in the main read-out, with a control signal flat, not every such curve was filed as active; further: % of control where 0% means no effect)
Procedure, shortened: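 Cell-based read-out of cAMP via a modified cyclic nucleotide-gated channel and membrane potential dye (535/590 nm) in HEK293 cells expressing PDE4 endogenously. Compounds tested up to 22.9 uM final; 100 uM RO 20-1724 reference.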

[9] = biological target: Guanine nucleotide-binding protein G(i) subunit alpha-1 (Homo sapiens) (UniProt P63096); assay: qHTS Assay for Inhibitors of RGS12 GoLoco Motif Activity (Green Fluorophore) (AID 879);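 further: 0% = labeled peptide with Gαi1 and full inhibition = labeled peptide alone without protein; negative values mean loss of peptide binding seen as reduced polarization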
Procedure, shortened: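 Fluorescence polarization assay: 50 nM Gαi1 with 10 nM FITC-labeled RGS12 GoLoco peptide in 10 mM Tris pH 7.5, 150 mM NaCl, 0.1 mM GDP, 0.05% NP40, 10 min at room temperature with compound.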

[10] = qHTS Assay for Identification of Small Molecule Antagonists for NFkB Signaling Pathway (AID 895; active means well fitted inhibition curve with a large enough effect in the signal ratio, with a control signal flat, not every such curve was filed as active; the % refers to the signal ratio; further: on the % scale 0 is the no-effect control and ±100 the full control effect)
Procedure, shortened: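 NFkB-bla ME-180 cervical carcinoma cells with beta-lactamase reporter under NFkB response element; compounds added, then TNF alpha at 10 pM final (EC50), 5 h at 37 C. LiveBLAzer substrate 2 h, room temperature; emission 460/530 nm at 405 nm excitation.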

[11] = qHTS Assay for Identification of Small Molecule Agonists for Thrombopoietin (TPO) Signaling Pathway (AID 917); further: on the % scale 0 is the no-effect control and ±100 the full control effect
Procedure, shortened: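 We measured Glycoprotein IIb promoter–luciferase output in IL-3-starved Ba/F3 murine cells expressing the human TPO receptor after 24 hrs at 37 C with compounds and 26 pM TPO.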

[12] = biological target: Muscarinic acetylcholine receptor M1 (Rattus norvegicus) (UniProt P08482); assay: qHTS Assay for Antagonists of Acetylcholine Muscarinic M1 Receptor: Measurement of IP-One Response (AID 944); further: nearly all actives have a fitted effect of over 75% in size
Procedure, shortened: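 M1-CHO (rat), 2000 cells/well, overnight recovery; cpd 10 min; carbachol EC80 (200 nM), 30 min, HEPES buffer + 50 mM LiCl pH 7.4; IP-One HTRF, Ex 337, Em 620/665 nm.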

[13] = biological target: Pyruvate kinase (Leishmania mexicana) (UniProt Q27686); assay: qHTS Validation Assay for Inhibitors of Leishmania Mexicana Pyruvate Kinase (AID 945);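 further: 0% = DMSO only neutral control wells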
Procedure, shortened: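 Eight-point qHTS titrations in triplicate, data normalized to DMSO neutral control. Reaction: 0.2 nM LmPYK E451W mutant, 0.5 mM PEP, 0.1 mM ADP, 7 mM MgCl2, pH 7.2, one hour at room temperature; luminescent ATP detection.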

[14] = biological target: Pyruvate kinase PKM (Homo sapiens) (UniProt P14618); assay: qHTS Assay for Activators of Human Muscle Pyruvate Kinase (AID 954; active means well fitted curve in the direction sought with a large enough effect, not every such curve was filed as active;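 further: 0% = uninhibited enzyme and -100% = no enzyme or full thiadiazolimine inhibition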)
Procedure, shortened: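 Human PKM2 activity is measured as ATP generation, detected by luciferase-coupled luminescence. The enzyme (0.1 nM) acts on 0.5 mM PEP and 0.1 mM ADP for 1 h at ambient temperature; data are normalized to uninhibited and full-inhibition wells.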

[15] = biological target: Alpha-galactosidase A (Homo sapiens) (UniProt P06280); assay: Counterscreen for Glucocerebrosidase Inhibitors: qHTS Assay for Human alpha-Galactosidase at pH 4.5 (AID 992); further: 0% is about no effect
Procedure, shortened: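 Quantitative HTS: compounds tested from 0.7 nM up to 77 uM against 2 nM enzyme with 80 uM 4-MU alpha-D-galactopyranoside. The 20 min room-temperature reaction is stopped with 1M NaOH/1M glycine, pH 10.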

[16] = biological target: Cytochrome P450 2C19 (Homo sapiens) (UniProt P33261); assay: qHTS Assay for Inhibitors and Substrates of Cytochrome P450 2C19 (AID 899); further: on the % scale 0 is the no-effect control and ±100 the full control effect; nearly all actives have a fitted effect of over 60% in size
Procedure, shortened: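 In 50mM KPO4, the reaction held 5nM enzyme and KM-level (10uM) Luciferin-H EGE; it ran 60 min at 37C after NADPH regeneration and a 10 min compound preincubation. Luminescence values were scaled to 57uM ketoconazole as complete inhibition.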

[17] = biological target: alpha-glucosidase (Oryza sativa, rice) (UniProt Q653V4); assay: Counterscreen for Glucocerebrosidase Inhibitors: qHTS Assay for Rice alpha-Glucosidase at pH 5.0 (AID 997);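 further: 0% = full activity with enzyme and -100% = basal without enzyme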
Procedure, shortened: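 Rice alpha-glucosidase (4 nM final) with 400 uM 4-methylumbelliferyl-alpha-D-glucopyranoside in citrate buffer pH 5.0, 20 min at room temperature, stopped at pH 10; fluorescence 365/440 nm, compounds 0.7 nM–77 uM, AC50 from Hill fits.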

[18] = biological target: Cytochrome P450 3A4 (Homo sapiens) (UniProt P08684); assay: qHTS Assay for Activators of Cytochrome P450 3A4 (AID 885); further: nearly all actives have a fitted effect of over 65% in size
Procedure, shortened: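 Signal was normalized against complete inhibition by 57 uM ketoconazole. The reaction used 20nM CYP3A4 with 25uM Luciferin-PPXE, 10-min compound preincubation and a 60-min NADPH-supported step at RT.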

Alpha-galactosidase A (Homo sapiens), sequence (P06280 whole entry, looked up): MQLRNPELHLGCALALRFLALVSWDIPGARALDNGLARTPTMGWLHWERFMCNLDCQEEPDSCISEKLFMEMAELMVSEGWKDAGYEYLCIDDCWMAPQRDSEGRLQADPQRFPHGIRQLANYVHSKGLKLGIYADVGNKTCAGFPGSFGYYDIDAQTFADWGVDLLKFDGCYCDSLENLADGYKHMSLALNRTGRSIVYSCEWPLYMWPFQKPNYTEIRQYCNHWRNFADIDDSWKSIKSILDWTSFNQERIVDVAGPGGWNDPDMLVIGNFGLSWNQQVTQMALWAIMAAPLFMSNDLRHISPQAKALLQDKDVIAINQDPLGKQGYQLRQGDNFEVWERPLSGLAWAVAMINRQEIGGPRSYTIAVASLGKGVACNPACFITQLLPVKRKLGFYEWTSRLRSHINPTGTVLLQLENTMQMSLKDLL
Cytochrome P450 1A2 (Homo sapiens), sequence (P05177 whole entry, looked up): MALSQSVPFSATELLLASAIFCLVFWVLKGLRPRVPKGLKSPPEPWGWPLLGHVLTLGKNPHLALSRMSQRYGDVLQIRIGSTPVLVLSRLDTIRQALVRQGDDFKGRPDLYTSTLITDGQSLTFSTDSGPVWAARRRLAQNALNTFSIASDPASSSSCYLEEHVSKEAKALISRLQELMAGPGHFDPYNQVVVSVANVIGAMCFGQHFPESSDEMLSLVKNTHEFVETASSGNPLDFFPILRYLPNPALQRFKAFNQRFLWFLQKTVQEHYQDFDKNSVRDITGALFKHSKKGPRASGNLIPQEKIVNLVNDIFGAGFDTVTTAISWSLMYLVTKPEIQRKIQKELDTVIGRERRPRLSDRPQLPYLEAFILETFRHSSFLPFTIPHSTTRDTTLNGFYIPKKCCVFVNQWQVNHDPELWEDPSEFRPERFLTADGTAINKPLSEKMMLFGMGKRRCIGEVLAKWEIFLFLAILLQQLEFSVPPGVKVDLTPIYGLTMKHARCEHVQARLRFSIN
Glucocorticoid receptor (Homo sapiens), sequence (P04150 whole entry, looked up, the tested form may be a part): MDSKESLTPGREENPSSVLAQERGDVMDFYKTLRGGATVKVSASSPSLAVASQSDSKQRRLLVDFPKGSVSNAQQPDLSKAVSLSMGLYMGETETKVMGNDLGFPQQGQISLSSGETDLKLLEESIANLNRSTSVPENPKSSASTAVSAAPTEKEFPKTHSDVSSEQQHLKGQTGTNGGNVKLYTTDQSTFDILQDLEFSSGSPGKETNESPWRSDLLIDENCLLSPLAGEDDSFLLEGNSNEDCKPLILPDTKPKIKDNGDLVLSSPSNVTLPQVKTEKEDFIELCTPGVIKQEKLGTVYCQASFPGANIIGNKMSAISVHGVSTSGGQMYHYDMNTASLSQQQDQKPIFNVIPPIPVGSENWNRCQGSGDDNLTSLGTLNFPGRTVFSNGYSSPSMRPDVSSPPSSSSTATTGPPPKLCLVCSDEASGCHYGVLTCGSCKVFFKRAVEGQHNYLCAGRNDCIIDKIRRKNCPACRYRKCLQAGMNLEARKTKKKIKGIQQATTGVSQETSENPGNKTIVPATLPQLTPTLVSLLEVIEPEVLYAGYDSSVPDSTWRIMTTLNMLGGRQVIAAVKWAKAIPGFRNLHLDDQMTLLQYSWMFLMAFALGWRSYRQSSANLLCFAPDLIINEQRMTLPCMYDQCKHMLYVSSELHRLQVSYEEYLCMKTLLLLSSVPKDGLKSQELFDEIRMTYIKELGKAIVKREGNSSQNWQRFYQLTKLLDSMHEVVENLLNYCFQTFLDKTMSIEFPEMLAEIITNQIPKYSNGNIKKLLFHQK
Muscarinic acetylcholine receptor M1 (Rattus norvegicus), sequence (P08482 whole entry, looked up): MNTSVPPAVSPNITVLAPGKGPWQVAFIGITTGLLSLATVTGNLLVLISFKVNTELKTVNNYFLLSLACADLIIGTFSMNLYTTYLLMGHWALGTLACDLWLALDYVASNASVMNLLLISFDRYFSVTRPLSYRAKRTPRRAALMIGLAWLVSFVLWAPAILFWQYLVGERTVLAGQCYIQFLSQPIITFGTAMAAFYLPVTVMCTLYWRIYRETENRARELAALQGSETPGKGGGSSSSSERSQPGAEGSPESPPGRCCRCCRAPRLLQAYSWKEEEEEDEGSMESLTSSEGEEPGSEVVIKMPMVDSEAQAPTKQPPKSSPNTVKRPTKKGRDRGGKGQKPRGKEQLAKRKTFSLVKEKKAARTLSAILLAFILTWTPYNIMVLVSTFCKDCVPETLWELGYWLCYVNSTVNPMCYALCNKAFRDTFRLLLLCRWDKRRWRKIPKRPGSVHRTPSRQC
Cytochrome P450 2C19 (Homo sapiens), sequence (P33261 whole entry, looked up): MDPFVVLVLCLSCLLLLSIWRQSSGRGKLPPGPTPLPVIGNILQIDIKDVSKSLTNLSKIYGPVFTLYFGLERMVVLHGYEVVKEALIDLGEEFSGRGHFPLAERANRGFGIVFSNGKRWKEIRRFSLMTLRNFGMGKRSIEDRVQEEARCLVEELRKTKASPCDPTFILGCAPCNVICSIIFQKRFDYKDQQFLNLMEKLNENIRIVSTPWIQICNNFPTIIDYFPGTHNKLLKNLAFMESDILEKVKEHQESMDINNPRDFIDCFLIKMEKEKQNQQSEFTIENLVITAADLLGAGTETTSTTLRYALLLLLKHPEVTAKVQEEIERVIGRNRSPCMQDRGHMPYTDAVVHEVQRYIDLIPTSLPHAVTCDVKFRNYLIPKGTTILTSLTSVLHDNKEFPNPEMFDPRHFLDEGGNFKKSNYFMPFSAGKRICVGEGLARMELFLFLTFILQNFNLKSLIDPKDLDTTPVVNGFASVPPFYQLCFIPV
Pyruvate kinase PKM (Homo sapiens), sequence (P14618 whole entry, looked up): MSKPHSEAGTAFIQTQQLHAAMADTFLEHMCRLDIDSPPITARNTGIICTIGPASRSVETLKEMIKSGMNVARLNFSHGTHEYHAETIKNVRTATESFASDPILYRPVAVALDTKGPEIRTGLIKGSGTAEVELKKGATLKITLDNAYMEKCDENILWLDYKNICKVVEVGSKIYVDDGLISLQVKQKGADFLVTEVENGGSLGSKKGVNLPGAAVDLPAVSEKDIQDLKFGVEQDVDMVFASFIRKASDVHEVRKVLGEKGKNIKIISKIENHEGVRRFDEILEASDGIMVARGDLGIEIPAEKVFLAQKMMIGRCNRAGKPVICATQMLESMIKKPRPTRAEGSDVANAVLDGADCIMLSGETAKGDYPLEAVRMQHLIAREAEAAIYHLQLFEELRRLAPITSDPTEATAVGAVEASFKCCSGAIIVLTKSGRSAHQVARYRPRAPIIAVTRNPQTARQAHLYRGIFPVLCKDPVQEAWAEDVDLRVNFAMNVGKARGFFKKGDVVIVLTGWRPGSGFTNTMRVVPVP
Pyruvate kinase (Leishmania mexicana), sequence (Q27686 2-499 E452W): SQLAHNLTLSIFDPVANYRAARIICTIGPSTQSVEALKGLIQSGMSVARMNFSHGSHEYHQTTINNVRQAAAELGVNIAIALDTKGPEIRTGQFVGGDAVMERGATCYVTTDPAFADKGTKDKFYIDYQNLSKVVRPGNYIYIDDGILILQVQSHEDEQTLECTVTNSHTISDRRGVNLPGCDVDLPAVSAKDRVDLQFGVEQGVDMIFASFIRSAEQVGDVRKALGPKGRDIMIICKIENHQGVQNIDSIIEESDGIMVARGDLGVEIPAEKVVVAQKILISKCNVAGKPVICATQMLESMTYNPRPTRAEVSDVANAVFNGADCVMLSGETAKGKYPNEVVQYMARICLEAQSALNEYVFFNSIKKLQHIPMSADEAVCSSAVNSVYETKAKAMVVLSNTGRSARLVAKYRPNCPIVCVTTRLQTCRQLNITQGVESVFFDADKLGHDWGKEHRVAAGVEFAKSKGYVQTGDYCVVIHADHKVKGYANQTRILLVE
Guanine nucleotide-binding protein G(i) subunit alpha-1 (Homo sapiens), sequence (P63096 whole entry, looked up): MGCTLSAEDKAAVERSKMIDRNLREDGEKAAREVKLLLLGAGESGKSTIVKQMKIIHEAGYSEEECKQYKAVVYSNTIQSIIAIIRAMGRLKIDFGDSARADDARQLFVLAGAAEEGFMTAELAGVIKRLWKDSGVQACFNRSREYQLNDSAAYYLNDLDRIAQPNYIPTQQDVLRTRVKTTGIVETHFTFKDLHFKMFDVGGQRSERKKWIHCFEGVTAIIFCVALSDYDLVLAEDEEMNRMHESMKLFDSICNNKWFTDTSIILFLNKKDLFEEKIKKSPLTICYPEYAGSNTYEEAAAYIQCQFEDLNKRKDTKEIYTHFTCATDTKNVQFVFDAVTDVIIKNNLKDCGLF
3',5'-cyclic-AMP phosphodiesterase 4B (Homo sapiens), sequence (Q07343 whole entry, looked up): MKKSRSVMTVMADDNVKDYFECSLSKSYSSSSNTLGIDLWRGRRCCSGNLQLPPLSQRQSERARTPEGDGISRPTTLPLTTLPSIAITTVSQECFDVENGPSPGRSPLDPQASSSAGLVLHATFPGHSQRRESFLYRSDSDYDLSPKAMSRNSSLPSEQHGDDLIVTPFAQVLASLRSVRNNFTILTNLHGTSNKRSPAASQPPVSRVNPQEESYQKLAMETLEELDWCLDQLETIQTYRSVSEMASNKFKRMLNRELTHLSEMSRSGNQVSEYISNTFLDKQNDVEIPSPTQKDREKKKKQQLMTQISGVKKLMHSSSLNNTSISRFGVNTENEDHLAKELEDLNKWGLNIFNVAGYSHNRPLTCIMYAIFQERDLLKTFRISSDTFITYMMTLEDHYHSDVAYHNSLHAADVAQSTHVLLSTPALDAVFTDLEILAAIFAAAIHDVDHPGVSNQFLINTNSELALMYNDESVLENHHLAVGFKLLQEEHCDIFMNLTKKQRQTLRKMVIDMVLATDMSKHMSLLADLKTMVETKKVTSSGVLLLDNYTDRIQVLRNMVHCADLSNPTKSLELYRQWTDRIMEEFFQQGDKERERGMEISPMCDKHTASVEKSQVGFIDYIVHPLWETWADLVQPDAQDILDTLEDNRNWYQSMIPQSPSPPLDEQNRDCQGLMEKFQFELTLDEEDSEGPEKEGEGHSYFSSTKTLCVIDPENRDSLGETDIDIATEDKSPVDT

C[C@@H]1O[C@@H](n2cc(F)c(=O)[nH]c2=O)[C@H](O)[C@@H]1O
inactive: activity change, negative = inhibition [1] -3.92% [at 38 µM] | Potency [2] | activity change, negative = inhibition [3] 3.74% [at 38 µM] | activity, negative = inhibition [4] 21.9% [at 38 µM] | Potency [5] > 46 µM | Potency [6] > 46 µM | Potency [7] | Potency [8] | outcome [9] | Potency [10] | outcome [11] | Potency [12] | outcome [13] | outcome [14] | outcome [15]

N[C@H](CCCC(=O)O)C(=O)O
inactive: activity change, negative = inhibition [1] 3.41% [at 38 µM] | Potency [2] | activity change, negative = inhibition [3] 7.48% [at 38 µM] | activity, negative = inhibition [4] -3.61% [at 38 µM] | Potency [5] > 46 µM | Potency [6] > 46 µM | Potency [7] | Potency [8] | outcome [9] | Potency [16] | Potency [12] | outcome [14] | outcome [15] | Potency [17]

O=C(O)CCC(=O)N1CCC[C@H]1C(=O)O
inactive: activity change, negative = inhibition [1] 14% [at 38 µM] | Potency [2] | activity change, negative = inhibition [3] 7.11% [at 38 µM] | activity, negative = inhibition [4] -28.5% [at 38 µM] | Potency [5] > 46 µM | Potency [6] > 46 µM | Potency [7] | Potency [8] | outcome [9] | Potency [16] | Potency [12] | outcome [13] | outcome [14] | outcome [15] | Potency [17]

Nc1ccc(CCNc2ncnc3c2ncn3[C@@H]2O[C@@H](CO)[C@H](O)[C@@H]2O)cc1
inactive: activity change, negative = inhibition [1] -2.21% [at 38 µM] | Potency [2] | activity change, negative = inhibition [3] 3.61% [at 38 µM] | activity, negative = inhibition [4] 17.4% [at 38 µM] | Potency [5] > 46 µM | Potency [6] > 46 µM | Potency [7] | Potency [8] | outcome [9] | Potency [18] | outcome [11] | outcome [13] | outcome [14] | outcome [15]

CN[C@]1(C)[C@@H]2CC[C@@H](C2)C1(C)C
inactive: activity change, negative = inhibition [1] -7.63% [at 38 µM] | Potency [2] | activity change, negative = inhibition [3] -5.79% [at 38 µM] | activity, negative = inhibition [4] -12.2% [at 38 µM] | Potency [5] > 46 µM | Potency [6] > 46 µM | Potency [7] | Potency [8] | outcome [9] | Potency [16] | Potency [12] | outcome [14] | outcome [15] | Potency [17]

O=C(O)CC[C@@H](NC(=O)c1ccccc1C(=O)O)C(=O)O
inactive: activity change, negative = inhibition [1] 10.1% [at 38 µM] | Potency [2] | activity change, negative = inhibition [3] 6.53% [at 38 µM] | activity, negative = inhibition [4] -11.8% [at 38 µM] | Potency [5] > 46 µM | Potency [6] > 46 µM | Potency [7] | Potency [8] | outcome [9] | Potency [12] | outcome [13] | outcome [14] | outcome [15]
